Screening results: PubChem BioAssay, National Center for Advancing Translational Sciences (NCATS)
Sampled rows, rich in hits. Any-hit rate of the full collection: about 6.5%.
MARV entry inh: qHTS for inhibitors of binding or entry into cells for Marburg Virus | Marburg virus pseudotyped entry inhibition, cell reporter | Potency, µM (highest dose often 37.8 µM), hits mostly inhibitors | actives 1.8% (n = 300,000); calls by dose curve; tested in HEK293 cells
VACV mCherry inh: qHTS for Stage-Specific Inhibitors of Vaccinia Orthopoxvirus: mCherry Reporter Primary qHTS | Vaccinia virus mCherry reporter infection, fluorescence | AID 720579, 2013 | Potency, µM (highest dose often 36.5 µM), actives largely listed as inhibitors | actives 0.63% (n = 310,000); calls by dose curve; tested in A549 cells; also: nearly all actives have a fitted effect of over 35% in size
Lassa entry inh: qHTS for Inhibitors of binding or entry into cells for Lassa Virus. Potency, µM (doses to about 37.9 µM), usual class: inhibitors. actives 1.2% (n = 300,000). Lassa virus pseudotype entry inhibition, cell reporter. AID 540256, 2011; calls by dose curve; tested in HEK293 cells; also: nearly all actives have a fitted effect of over 50% in size
HCMV inh: qHTS Assay for inhibitors of the human cytomegalovirus (HCMV) | actives 4.5% (n = 410,000) | activity change, negative = inhibition, % at 57.5 µM | HFF cells, HCMV-luciferase reporter, 72 h; active compounds read low; in the data active = activity change below about -60%; inconclusive = no clear call, values can overlap the other calls; inactive = above about -39%
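Two-dose cell screen: HFF monolayers treated with compounds and infected with luciferase-expressing HCMV at 1 PFU/cell, 72 h at 37C, then lysed for luciferase measurement.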
Vaccinia Venus: qHTS for Stage-Specific Inhibitors of Vaccinia Orthopoxvirus: Venus Reporter Primary qHTS; Vaccinia virus Venus reporter expression, fluorescence; Potency, µM (top dose mostly 36.5 µM), actives largely listed as inhibitors; actives 0.46% (n = 330,000); AID 720580, 2013; calls by dose curve; tested in A549 cells; also: nearly all actives have a fitted effect of over 30% in size
FMDV antiviral: High Throughput Screening for Foot and Mouth Disease Virus Antivirals; Potency, µM (top dose mostly 57.9 µM), actives largely listed as inhibitors; AID 1159524, 2015; actives 1.2% (n = 410,000); FMDV antiviral cell-based qHTS; calls by dose curve; tested in HEK293T cells; also: read-out not given here; nearly all actives have a fitted effect of over 45% in size
Numbers stand for hits.

What do the screens show for `O=C(NC1=NCCS1)C1COc2ccccc2O1` (centres undefined)?
MARV entry inh: 1µM; VACV mCherry inh: inactive; Lassa entry inh: inconclusive; HCMV inh: inconclusive; Vaccinia Venus: inactive; FMDV antiviral: 10µM

Results for O=C(C1CCCCC1)N1CC(=O)N2[C@H](C1)[C@@H](c1ccc(Br)cc1)[C@@H]2CO ?
HCMV inh: inactive

Results for C[C@]12c3[nH]c4cc(-c5ccco5)ccc4c3CCN1C(=O)[C@@H](CC(=O)NCC13CC4CC(CC(C4)C1)C3)C[C@@H]2C(=O)N1CCCCC1 ?
VACV mCherry inh: 11µM; HCMV inh: inactive; Vaccinia Venus: inconclusive; FMDV antiviral: inactive

Results for Cc1cc(C(=O)CCl)c(C)n1Cc1ccco1 ?
MARV entry inh: inconclusive; VACV mCherry inh: inactive; Lassa entry inh: inconclusive; HCMV inh: -97; Vaccinia Venus: inactive; FMDV antiviral: 28µM

What do the screens show for `CN1CCN(c2nc3cc(C(F)(F)F)ccc3n3cccc23)CC1`?
MARV entry inh: 8.91µM; VACV mCherry inh: inconclusive; Lassa entry inh: inconclusive; HCMV inh: inconclusive; Vaccinia Venus: inactive; FMDV antiviral: inactive

Results for CCOC(=O)c1c(C)n(CCO)c2ccc(O)cc12 ?
MARV entry inh: inconclusive; Lassa entry inh: inactive; HCMV inh: inactive; FMDV antiviral: inactive

How did CCOc1ccc(CCNC(=O)c2ccc(C)c(S(=O)(=O)N3CCOCC3)c2)cc1OCC do in these assays?
MARV entry inh: inconclusive; VACV mCherry inh: inactive; Lassa entry inh: inconclusive; HCMV inh: inactive; Vaccinia Venus: inactive; FMDV antiviral: 22.4µM

How did CC(=O)Nc1cccc(-c2ccnc3c2CC(C)(C(=O)NCCc2ccccc2)O3)c1 (centres undefined) do in these assays?
VACV mCherry inh: inactive; HCMV inh: -88; Vaccinia Venus: inactive; FMDV antiviral: inactive

Results for CN(C)S(=O)(=O)c1ccc(S(=O)(=O)N2CCCC(C(=O)NC3CC3)C2)cc1 (centres undefined) ?
MARV entry inh: inactive; VACV mCherry inh: inactive; HCMV inh: inactive; Vaccinia Venus: inactive; FMDV antiviral: inconclusive

How did Cc1cc(Br)ccc1NC(=O)c1sc2ncnc(N3CCN(c4ccccn4)CC3)c2c1C do in these assays?
MARV entry inh: inconclusive; VACV mCherry inh: inactive; Lassa entry inh: inconclusive; HCMV inh: inactive; Vaccinia Venus: inactive; FMDV antiviral: inactive

What do the screens show for `CCOc1ccc(CCNC(=O)c2cnc3sc(N4CCCC4)nn3c2=O)cc1`?
VACV mCherry inh: inconclusive; Lassa entry inh: inconclusive; HCMV inh: inactive; Vaccinia Venus: inconclusive; FMDV antiviral: 28.2µM

Results for O=C(CN1C(=O)CCC1=O)Nc1nc(-c2ccccn2)cs1 ?
VACV mCherry inh: inactive; HCMV inh: -62; Vaccinia Venus: inactive; FMDV antiviral: inactive

What do the screens show for `COc1cc(F)ccc1Oc1cccc2c1S(=O)(=O)N([C@H](C)c1ccccc1)C[C@@H](COCc1ccccc1)O2`?
HCMV inh: inactive

How did Cc1ccc(C(C)NC(=S)NC2CCCCC2)cc1C (centres undefined) do in these assays?
HCMV inh: -75

What do the screens show for `CCCN1CCN(CCCNC(=O)c2cc3c(=O)n(CC)c4ccccc4c3s2)CC1`?
MARV entry inh: inconclusive; VACV mCherry inh: inactive; Lassa entry inh: inactive; HCMV inh: inconclusive; Vaccinia Venus: inactive; FMDV antiviral: inactive

Results for C/C(=N\NC(=O)COc1ccc(C(C)(C)C)cc1)c1cc2ccccc2o1 ?
MARV entry inh: 10µM; VACV mCherry inh: inactive; Lassa entry inh: 3.2µM; HCMV inh: inactive; Vaccinia Venus: inactive; FMDV antiviral: inactive

How did C=CCN1C(=O)/C(=C\c2ccc(N3CCOCC3)o2)C(=O)NC1=S do in these assays?
MARV entry inh: inactive; VACV mCherry inh: inactive; Lassa entry inh: inactive; HCMV inh: inactive; Vaccinia Venus: inactive; FMDV antiviral: inactive

What do the screens show for `CCS(=O)(=O)c1nnnn1-c1ccccc1S(C)(=O)=O`?
MARV entry inh: inconclusive; VACV mCherry inh: inconclusive; Lassa entry inh: inactive; HCMV inh: -93; Vaccinia Venus: inconclusive; FMDV antiviral: 40µM

What do the screens show for `O=S(=O)(Nc1cccnc1)c1ccc(C2CCCCC2)cc1`?
MARV entry inh: inconclusive; VACV mCherry inh: inconclusive; Lassa entry inh: inactive; HCMV inh: -66; Vaccinia Venus: inconclusive; FMDV antiviral: inactive

What do the screens show for `Cc1sc2nc(C3CC3)nc(N3CCN(C(=O)c4ccc(Cl)cc4)CC3)c2c1C`?
MARV entry inh: inconclusive; VACV mCherry inh: inactive; Lassa entry inh: inconclusive; HCMV inh: inactive; Vaccinia Venus: inactive; FMDV antiviral: inconclusive
